The full list was thinned out, with hits kept by preference.
GALK inh – qHTS Assay for Inhibitors of Human Galactokinase (GALK). actives 0.007% (n = 270,000). P51570. Potency, µM (top dose mostly 57.5 µM), for inactives: at the top dose activity change, negative = inhibition, actives largely listed as inhibitors. Purified GALK, Kinase-Glo residual ATP luminescence; note: potency is the fitted concentration of half-maximal effect; % is set by controls: 0 for no effect and ±100 for the full control effect
Target sequence (P51570 whole entry, looked up): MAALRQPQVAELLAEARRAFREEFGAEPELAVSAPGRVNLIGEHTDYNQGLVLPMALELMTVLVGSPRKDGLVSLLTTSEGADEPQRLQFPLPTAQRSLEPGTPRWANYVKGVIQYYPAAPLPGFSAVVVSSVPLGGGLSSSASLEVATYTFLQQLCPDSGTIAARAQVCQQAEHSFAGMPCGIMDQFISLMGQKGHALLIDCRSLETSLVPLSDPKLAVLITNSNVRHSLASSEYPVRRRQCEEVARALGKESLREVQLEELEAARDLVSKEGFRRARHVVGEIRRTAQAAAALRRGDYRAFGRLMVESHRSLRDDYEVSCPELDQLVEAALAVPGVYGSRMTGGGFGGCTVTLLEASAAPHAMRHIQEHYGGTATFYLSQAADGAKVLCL
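Human GALK (5 nM) with 35 uM ATP and 100 uM galactose in 20 mM HEPES pH 8.0, 5 mM MgCl2, 60 mM NaCl, 1 mM DTT, 0.01% BSA. After 1 h at room temperature, leftover ATP was read by Kinase-Glo Plus luminescence.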
HTT ATP protect – qHTS Multiplex Assay to Identify Dual Action Probes in a Cell Model of Huntington: Cytoprotection (ATP). AID 1471, 2008. PC12 HTT-Q103 induced, cytoprotection, ATP luminescence, 40 h. Potency, µM (highest dose often 56.4 µM), for the others: cytoprotection (ATP increase), hits mostly activators. actives 0.14% (n = 230,000); note: potency is the fitted concentration of half-maximal effect; % of control where 0% means no effect; nearly all actives have a fitted effect of over 45% in size
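PC12 cells stably carrying ecdysone-inducible Htt exon 1 (Q103)–GFP were induced with 100 nM tebufenozide (final) alongside library compounds in a dose series. Cytoprotection was scored as retained ATP by ATPlite luminescence.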
HttQ103 aggreg – qHTS Multiplex Assay to Identify Dual Action Probes in a Cell Model of Huntington: Aggregate Formation (GFP) | actives 1.1% (n = 220,000) | PC12 HttQ103-GFP aggregates, Acumen cytometry, 40 h | Potency, µM (doses to about 46.1 µM), inactives show at the top dose activity change, negative = inhibition, actives largely listed as inhibitors | AID 1688, 2009; note: potency is the fitted concentration of half-maximal effect; % is set by controls: 0 for no effect and ±100 for the full control effect; nearly all actives have a fitted effect of over 60% in size
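Ecdysone-promoter PC12 model expressing HTT exon 1 Q103 fused to GFP, induced by tebufenozide at 100 nM final. Compounds titrated; aggregates sized 1–25 µm scored on a 488 nm laser cytometer.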
PI4K2A inh – qHTS for small molecular inhibitors of PI4K2A | activity change, negative = inhibition, % at 76.9 µM | purified PI4K2A, ADP-Glo luminescence, 1 h; stronger effect = lower value | Phosphatidylinositol 4-kinase type 2-alpha (Homo sapiens), Q9BTU6 | actives 0.13% (n = 420,000); in the data active = activity change below about -50%; inconclusive = mostly about -30% to -49%;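 note: -100% = wells without enzyme as full effect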
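In this quantitative HTS, ADP production by PI4K2A was quantified luminescently after 1 h at ambient temperature; 100 microM adenosine served as plate-quality control.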
* marks the source's active call; other numbers are inactive results; [ ] = remark or other dose. Unless noted, calls come from the whole dose curve; as a rule, active = well fitted curve in the direction sought with a large enough effect; inconclusive = small, poorly fitted or top-dose-only effect, or another doubt; inactive = no such curve, though single readings can be large; an effect the other way counts as inactive or inconclusive.

For CCOc1cc(CNCCSc2nnnn2C)cc(Br)c1OCc1ccccc1F the results were GALK inh 5%, HTT ATP protect -30%, HttQ103 aggreg -25% and PI4K2A inh 2.
For O=C(N[C@@H]1C[C@@H]2O[C@@H](CO)CC[C@@H]2O[C@@H]1CCc1ccc(-c2ccccc2)cc1)c1cnccn1 the results were PI4K2A inh -3.
For COc1ccc2sc(C)[n+](C)c2c1 the results were GALK inh 5%, HTT ATP protect 11µM*, HttQ103 aggreg -21% and PI4K2A inh -4.
For O=C1C=C(N2CCOCC2)c2ccccc2C1=O the results were GALK inh 13µM* and PI4K2A inh -75*.
For C[C@@H]1[C@@H](Sc2ccccc2)CC(=O)O[C@@H]1c1ccc(-c2ccccc2)cc1 the results were PI4K2A inh -63*.
For CCCn1c2c(c(O)c(C(=O)NC)c1=O)CCCC2 the results were GALK inh -1%, HTT ATP protect -19%[0.074 µM], HttQ103 aggreg -24% and PI4K2A inh -4.
`Cc1ccc(NC(=O)Cc2nn(C)c(=O)c3ccccc23)cc1F` gave GALK inh -1%, HTT ATP protect -27%, HttQ103 aggreg 3.5µM* and PI4K2A inh 3.
C[C@H]1Cc2c(-c3ccccc3)nc3c(c2CO1)CN(C(=O)c1ccco1)CC3 was read as HTT ATP protect -25%[10 µM].
COc1ccc2cc(C=O)ccc2c1 was read as PI4K2A inh -3.
COc1ccc(Cc2nnc(SCc3ccc([N+](=O)[O-])cc3)o2)cc1 was read as GALK inh 3%, HttQ103 aggreg 7.1µM* and PI4K2A inh 1.
Screening Cc1nc(SCC(=O)O)c2oc3ccccc3c2n1 returned GALK inh 4%, HTT ATP protect -23%, HttQ103 aggreg 10% and PI4K2A inh 1.
For COc1cccc(NC(=O)C2CCC(CNS(=O)(=O)c3csc(C(N)=O)c3)CC2)c1 (stereo unspecified) the results were PI4K2A inh -66*.
`C[C@H](N)C(=O)N[C@@H](C)C(=O)NC1[C@H]2CN(c3nc4c(cc3F)c(=O)c(C(=O)O)cn4-c3ccc(F)cc3F)C[C@@H]12` (stereo partly specified) gave PI4K2A inh 1.
`CN1CCN(C2=C(Cl)C(=O)c3ccccc3C2=O)CC1` gave PI4K2A inh -55*.
For Cc1onc(-c2ccccc2Cl)c1C(=O)Nc1nnc(-c2ccc(Cl)cc2Cl)s1 the results were GALK inh -1%, HTT ATP protect 24%[10 µM], HttQ103 aggreg 35µM* and PI4K2A inh 4.
`CCOc1ccc(C(=O)NCCc2ccc3c(c2)OCCO3)cc1` gave GALK inh 3%, HttQ103 aggreg 5µM* and PI4K2A inh -1.
`CCCCN(CC)S(=O)(=O)c1ccc(C(=O)Nc2nnc(-c3ccccc3Cl)o2)cc1` gave GALK inh 0%, HTT ATP protect -10%[10 µM] and HttQ103 aggreg 10µM*.
`COc1ccc(C)cc1C(=O)CCC(=O)Nc1ccccc1N1CCOCC1` gave GALK inh 1%, HTT ATP protect 17%[10 µM], HttQ103 aggreg 13µM* and PI4K2A inh 3.
For CC(NC(=O)c1cc(-c2ccc(O)cc2)on1)c1ccccc1 (stereo unspecified) the results were HTT ATP protect -20%.
Screening CCCCn1c(NC(=O)CC)c(C#N)c2nc3ccccc3nc21 returned GALK inh 0%, HTT ATP protect 34%[10 µM], HttQ103 aggreg -7% and PI4K2A inh 2.
`COc1ccc(N2CCN(C(=O)c3ccc(NS(=O)(=O)c4ccc(F)c(F)c4)cc3)CC2)cc1` gave GALK inh 7%, HTT ATP protect -13%[10 µM], HttQ103 aggreg 10µM* and PI4K2A inh 0.
`N#CC1=C(N)SC(N)=C(C#N)C1CCC1CCCCC1` gave GALK inh -3%, HTT ATP protect 10%[10 µM] and HttQ103 aggreg 0.89µM*.
`CCCOc1nc2c(c(=O)n(C)c(=O)n2C)n1Cc1cccc2ccccc12` gave GALK inh 1%, HTT ATP protect -88%, HttQ103 aggreg 13µM* and PI4K2A inh 0.
For COc1ccc2cc(C(=O)NCc3ccco3)c(=O)oc2c1 the results were GALK inh 0%, HTT ATP protect 14%, HttQ103 aggreg inconclusive and PI4K2A inh -10.
For COc1ccc(O)c(/C=N/NC(=O)c2ccc(CSc3nc(C)cc(C)n3)cc2)c1 the results were GALK inh -2%, HTT ATP protect -10%[10 µM], HttQ103 aggreg 5.6µM* and PI4K2A inh 0.
For NC1=NC(=O)C(=Cc2ccccc2)S1 the results were PI4K2A inh -9.
Cc1ccccc1NC(=O)Nc1ccc(C(F)(F)F)cc1 was read as GALK inh -1%, HTT ATP protect -49%, HttQ103 aggreg 11µM* and PI4K2A inh 1.
Screening Cc1ccc(OCCNS(=O)(=O)c2ccc(N3CCCC3=O)cc2)cc1 returned GALK inh -3%, HTT ATP protect 18%[10 µM], HttQ103 aggreg 11µM* and PI4K2A inh 1.
`Cc1cc(C)cc(CC(Cc2nc3ccccc3[nH]2)c2nc3ccccc3[nH]2)c1` (stereo unspecified) gave GALK inh 3%, HTT ATP protect -11%[10 µM], HttQ103 aggreg 22µM* and PI4K2A inh 2.
CCSc1oc(-c2cccs2)nc1S(=O)(=O)c1ccccc1 was read as GALK inh 0%, HTT ATP protect -7%[10 µM], HttQ103 aggreg 13µM* and PI4K2A inh -17.
COc1cc2c(cc1OC)C(C)N(C(C)=O)CC2 (stereo unspecified) was read as GALK inh 0%, HTT ATP protect 7%[10 µM], HttQ103 aggreg -23% and PI4K2A inh 1.
c1ccc2c(CN3CCN(Cc4c[nH]c5ccccc45)CC3)c[nH]c2c1 was read as HTT ATP protect 3%[10 µM].
`COc1cc(CC(=O)Nc2ccccc2N2CCOCC2)cc(OC)c1OC` gave GALK inh 1%, HTT ATP protect -33%, HttQ103 aggreg 2% and PI4K2A inh -6.
For CCOC(=O)C(NC(C)=O)(NS(=O)(=O)c1ccccc1)C(F)(F)F (stereo unspecified) the results were GALK inh -1%, HTT ATP protect -17%, HttQ103 aggreg 3.2µM* and PI4K2A inh 1.
